Assay [1] deals with Estrogen receptor (Homo sapiens) (UniProt P03372). Nature of the assay: qHTS assay for small molecule agonists of estrogen receptor alpha signaling (AID 588514; calls by dose curve;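 also: 0% = vehicle only and 100% = reference agonist; nearly all actives have a fitted effect of over 70% in size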). The method, boiled down:
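ER-alpha-UAS-bla GripTite HEK 293 cells in medium with 2% charcoal/dextran-treated FBS were treated with compound titrations at 37 C for 18 hrs; beta-lactamase reporter read by CCF4 fluorescence after 2 hrs at RT.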
(In general: In qHTS, concentration-response curves come from the screen itself.)

Assay [2] addresses Glucocorticoid receptor (Homo sapiens) (UniProt P04150). Nature of the assay: qHTS assay for small molecule antagonists of glucocorticoid receptor signaling (AID 588533; active = well fitted inhibition curve with a large enough effect in the signal ratio, with a control signal flat, not every such curve was filed as active; the % refers to the signal ratio;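 also: cells stimulated with 2 nM dexamethasone as agonist; % is scaled to controls: 0 for no effect and ±100 for the full control effect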). The method, boiled down: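 Antagonist-mode qHTS: compound titrations added to GRE-bla HeLa cells, then dexamethasone 2 nM final; 18 h, 37 C. CCF4 FRET fluorescence normalized to dexamethasone and DMSO; IC50 from Hill fit.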

Assay [3] in a line: qHTS assay for small molecule antagonists of peroxisome proliferator-activated receptor delta signaling (AID 588535; active = well fitted inhibition curve with a large enough effect in the signal ratio, with a control signal flat, not every such curve was filed as active; the % refers to the signal ratio;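 as to max response: cells co-treated with a PPAR-delta agonist as stimulator during compound exposure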). The following applies: HEK293T PPARd-UAS-bla, beta-lactamase FRET ratio, 18 h; 460 nm channel. In a few lines: (§1)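 Cell-based beta-lactamase assay in antagonist mode: 4000 HEK293T PPAR-delta-UAS-bla cells per well, 5 hr preincubation then 18 hr compound incubation at 37 C. IC50 obtained by Hill equation fitting.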

The target in assay [4] is Peroxisome proliferator-activated receptor delta (Homo sapiens) (UniProt Q03181). Described as above. The method, boiled down:
as §1

Assay [5] in a line: qHTS assay for small molecule antagonists of retinoid X receptor alpha signaling (AID 588546; active = well fitted inhibition curve with a large enough effect in the signal ratio, with a control signal flat, not every such curve was filed as active; the % refers to the signal ratio;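 also: cells stimulated with 9-cis-retinoic acid as agonist; % is scaled to controls: 0 for no effect and ±100 for the full control effect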). The following applies: HEK293T RXRa-UAS-bla, beta-lactamase ratio, antagonist mode; measured here: W530 green channel, cytotoxicity proxy. In a few lines: (§2)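 Beta-lactamase reporter inhibition, read as CCF4 fluorescence ratio (ex 405, em 460/530 nm) after 2 h at RT. HEK293T UAS-bla cells, 2500/well, were stimulated with 9-cis-RA at 500 or 100 nM final alongside test compound for 18 h at 37 C.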

The target of assay [6] is Retinoic acid receptor RXR-alpha (Homo sapiens) (UniProt P19793). The description is as above. The following applies: HEK293T RXRa-UAS-bla, beta-lactamase ratio, antagonist mode. In a few lines: as §2
A short description of assay [7]: qHTS assay for small molecule activators of the p53 signaling pathway (AID 651743; active = well fitted activation curve with a large enough effect in the signal ratio, not every such curve was filed as active; the % refers to the signal ratio; also: series mostly up to about 92 µM; % of control where 0% means no effect). The following applies: HCT-116 p53RE-bla, beta-lactamase FRET ratio, 16 h; activation: stronger effect = higher value. In a few lines: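 Screen for p53 pathway agonists uses stably transfected p53RE-bla HCT-116 cells, 4,000 per well, treated 16 h at 37 C with compounds in DMSO.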
Assay [8] can be described thus: qHTS assay for environmental chemicals that activate the Aryl hydrocarbon Receptor (AhR) signaling pathway (AID 651777). Also: % of control where 0% means no effect; nearly all actives have a fitted effect of over 15% in size. The following applies: 1A2-DRE human hepatoma cells, luciferase, 24 h; activation: stronger effect = higher value. In a few lines: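 AhR activation is scored as a rise in luciferase from a stable DRE–CYP1A2 promoter construct in human hepatoma cells. Treatment lasts 24 hr at 37 C; detection uses One-Glo after 30 min at room temperature.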

Assay [9] addresses Peroxisome proliferator-activated receptor alpha (Homo sapiens) (UniProt Q07869). Nature of the assay: qHTS assay for small molecule agonists of the peroxisome proliferator-activated receptor alpha (PPARalpha) signaling pathway (AID 651778). Also: % of control where 0% means no effect. The following applies: PathHunter PPARalpha complementation, chemiluminescence, 6 h; max response: stronger effect = higher value. In a few lines:
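Chemiluminescence from complemented enzyme reported PPARalpha activation in cells after 6 hr of compound treatment at 37 C. The detection reagent was incubated for 60 min at room temperature, and compounds were scored as agonists.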

Assay [10] in a line: qHTS assay for small molecule agonists of the antioxidant response element (ARE) signaling pathway measured by Nrf2-dependant transcriptional activity - cell viability counter screen (AID 720653; active = well fitted curve in the direction sought with a large enough effect in the repeat runs; an effect the other way counts as inactive or inconclusive; also: % is scaled to controls: 0 for no effect and ±100 for the full control effect). The following applies: ARE-bla HepG2 viability, CellTiter-Glo ATP luminescence, 16 h; max response: stronger effect = lower value. The method, boiled down:
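Cytotoxicity counter screen: intracellular ATP quantified by CellTiter-Glo luminescence in the same ARE-bla HepG2 plates, after 16 h compound exposure and a 2 h beta-lactamase substrate step.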

Assay [11] in a line: qHTS assay for cell viability of the p53RE-bla HCT-116 cell line (AID 743292). Also: % is scaled to controls: 0 for no effect and ±100 for the full control effect; nearly all actives have a fitted effect of over 55% in size. The method, boiled down:
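Quantitative high-throughput format: compounds in DMSO were pinned onto p53RE-bla HCT-116 cells (4,000/well) and incubated 16 h at 37 C. Total intracellular ATP, read by CellTiter-Glo luminescence, reflects viable cell number.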

The target in assay [12] is Glucocorticoid receptor (Homo sapiens) (UniProt P04150). Nature of the assay: qHTS assay for small molecule agonists of glucocorticoid receptor signaling (AID 588532; active = well fitted curve in the direction sought with a large enough effect in the signal ratio, with a control signal flat; the % refers to the signal ratio;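 also: 100% = dexamethasone at 0.1 µM and 0% = DMSO only wells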). The following applies: HeLa MMTV-bla, beta-lactamase ratio, agonist, 18 h; activation: stronger effect = higher value, percent of dexamethasone control, DMSO zero. In a few lines:
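Using MMTV-bla HeLa cells in medium with 1% stripped FBS and 25 mM HEPES, compounds were titrated and incubated overnight-length (18 h). Beta-lactamase cleavage of CCF4 was quantified by dual-emission fluorescence.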

Assay [13] deals with Peroxisome proliferator-activated receptor delta (Homo sapiens) (UniProt Q03181). Nature of the assay: qHTS assay for small molecule agonists of peroxisome proliferator-activated receptor delta signaling (AID 588534; calls by dose curve;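 also: 0% = DMSO basal wells and 100% = positive control agonist at 10 µM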). The method, boiled down:
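Cell-based beta-lactamase reporter assay run in agonist mode: cells seeded and incubated 5 hrs at 37 C, compounds added and incubated 18 hrs at 37 C. CCF4 dye fluorescence read after 2 hrs at RT; EC50 and efficacy from Hill fits.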

Assay [14] concerns the target Peroxisome proliferator-activated receptor gamma (Homo sapiens) (UniProt P37231). Kind of assay: qHTS assay for small molecule agonists of peroxisome proliferator-activated receptor gamma signaling (AID 588536; active = well fitted curve in the direction sought with a large enough effect in the signal ratio, with a control signal flat, not every such curve was filed as active; the % refers to the signal ratio;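 also: 0% = DMSO basal wells and 100% = rosiglitazone at 2 µM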). In a few lines:
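HEK293 UAS-bla reporter line, 1% charcoal/dextran FBS; titration, 16 h, 37 C; CCF4 loading 2 h RT; fluorescence 460/530 nm. Normalized to rosiglitazone 2 uM = 100%, DMSO = 0%.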

Assay [15] deals with Retinoic acid receptor RXR-alpha (Homo sapiens) (UniProt P19793). Kind of assay: qHTS assay for small molecule agonists of retinoid X receptor alpha signaling (AID 588544; calls by dose curve;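 also: 0% = DMSO basal wells and 100% = reference agonist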).
For assay [16], the target named is Thyroid hormone receptor beta (Homo sapiens) (UniProt P10828). Kind of assay: qHTS assay for small molecule agonists of thyroid hormone receptor beta signaling (AID 588545; calls by dose curve;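 also: 0% = DMSO only and 100% = 10 nM T3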). In a few lines: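 TR-UAS-bla GripTite HEK 293 cells (2500/well, medium with 2% charcoal/dextran FBS) were treated in agonist mode for 18 h at 37 C, titrated. Beta-lactamase was read by CCF4 ratio after 2 h; normalized to 10 nM T3 (100%) and DMSO, Hill-fitted for EC50 and efficacy.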

The target is the same in assay [17]. Nature of the assay: qHTS assay for small molecule antagonists of thyroid hormone receptor beta signaling (AID 588547; active = well fitted inhibition curve with a large enough effect in the signal ratio, with a control signal flat, not every such curve was filed as active; the % refers to the signal ratio;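 also: cells stimulated with 0.4 nM T3 agonist during compound exposure; series mostly up to about 77 µM; % is scaled to controls: 0 for no effect and ±100 for the full control effect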). The following applies: TR-UAS-bla HEK293, beta-lactamase ratio, antagonist mode, 18 h. In a few lines:
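Inhibition of T3-driven (0.4nM final) beta-lactamase reporter activity was measured over 0.59 nM to 92 uM compound after 18 h at 37 C. The cells were GripTite HEK293 TR-UAS-bla in charcoal/dextran-stripped serum, with CCF4 ratio read-out and IC50 from Hill fits.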

A short description of assay [18]: qHTS assay for small molecule agonists of the antioxidant response element (ARE) signaling pathway measured by Nrf2-dependant transcriptional activity (AID 720636; active = well fitted curve in the direction sought with a large enough effect in the repeat runs; an effect the other way counts as inactive or inconclusive;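 also: HepG2 cells with an ARE-driven luciferase reporter; % of control where 0% means no effect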). The method, boiled down: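 First, ARE-luc HepG2 cells attached for 6 hr at 37 C in 1% dialyzed FBS medium. Next, compound or DMSO was added and incubated 16 hr. Finally, ONE-Glo reagent was added and luminescence measured after 30 min.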

A short description of assay [19]: qHTS assay for cell viability of HEK293 cells (AID 743288). Also: % is scaled to controls: 0 for no effect and ±100 for the full control effect; nearly all actives have a fitted effect of over 50% in size. The following applies: ATP luminescence (CellTiter-Glo), 18 h; max response: stronger effect = lower value. The method, boiled down: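 Total intracellular ATP, measured with a luciferase-coupled reagent, indicates the number of viable HEK293 cells. Exposure to test chemicals lasts 18 h at 37 C in 1,536-well format at 2,000 cells/well.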

Assay [20] addresses Nuclear receptor subfamily 1 group I member 2 (Rattus norvegicus) (UniProt Q9R1A7). Nature of the assay: qHTS assay for small molecule activators of the rat pregnane X receptor (rPXR) signaling pathway (AID 651751; call rule not given here; also: 0% is about no effect). The following applies: rPXR reporter cells, luciferase (One-Glo), 24 h.

Results filed as inconclusive are left out. Activity calls are given as the source filed them. Unless noted, calls follow the shape of the dose curve; as a rule, active = well fitted curve in the direction sought with a large enough effect; inconclusive = small, poorly fitted or top-dose-only effect, or another doubt; inactive = no such curve, though single readings can be large; an effect the other way counts as inactive or inconclusive.

Sequence of Estrogen receptor (Homo sapiens) (P03372 whole entry, looked up): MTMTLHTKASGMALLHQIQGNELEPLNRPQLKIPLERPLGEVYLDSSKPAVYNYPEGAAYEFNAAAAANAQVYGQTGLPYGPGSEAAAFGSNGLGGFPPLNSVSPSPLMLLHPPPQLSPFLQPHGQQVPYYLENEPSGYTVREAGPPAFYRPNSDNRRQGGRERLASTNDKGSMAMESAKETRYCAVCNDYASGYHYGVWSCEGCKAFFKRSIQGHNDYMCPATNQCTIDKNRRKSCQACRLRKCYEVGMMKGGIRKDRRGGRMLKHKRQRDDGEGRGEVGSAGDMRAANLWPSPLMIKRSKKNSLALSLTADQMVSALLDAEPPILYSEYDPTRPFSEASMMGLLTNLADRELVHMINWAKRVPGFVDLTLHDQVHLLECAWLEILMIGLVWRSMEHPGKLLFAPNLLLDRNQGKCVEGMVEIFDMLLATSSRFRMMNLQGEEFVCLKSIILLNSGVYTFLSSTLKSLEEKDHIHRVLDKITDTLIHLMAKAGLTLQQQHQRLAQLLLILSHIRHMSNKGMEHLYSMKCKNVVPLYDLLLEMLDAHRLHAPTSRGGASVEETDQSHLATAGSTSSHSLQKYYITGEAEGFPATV
Sequence of Glucocorticoid receptor (Homo sapiens) (P04150 whole entry, looked up): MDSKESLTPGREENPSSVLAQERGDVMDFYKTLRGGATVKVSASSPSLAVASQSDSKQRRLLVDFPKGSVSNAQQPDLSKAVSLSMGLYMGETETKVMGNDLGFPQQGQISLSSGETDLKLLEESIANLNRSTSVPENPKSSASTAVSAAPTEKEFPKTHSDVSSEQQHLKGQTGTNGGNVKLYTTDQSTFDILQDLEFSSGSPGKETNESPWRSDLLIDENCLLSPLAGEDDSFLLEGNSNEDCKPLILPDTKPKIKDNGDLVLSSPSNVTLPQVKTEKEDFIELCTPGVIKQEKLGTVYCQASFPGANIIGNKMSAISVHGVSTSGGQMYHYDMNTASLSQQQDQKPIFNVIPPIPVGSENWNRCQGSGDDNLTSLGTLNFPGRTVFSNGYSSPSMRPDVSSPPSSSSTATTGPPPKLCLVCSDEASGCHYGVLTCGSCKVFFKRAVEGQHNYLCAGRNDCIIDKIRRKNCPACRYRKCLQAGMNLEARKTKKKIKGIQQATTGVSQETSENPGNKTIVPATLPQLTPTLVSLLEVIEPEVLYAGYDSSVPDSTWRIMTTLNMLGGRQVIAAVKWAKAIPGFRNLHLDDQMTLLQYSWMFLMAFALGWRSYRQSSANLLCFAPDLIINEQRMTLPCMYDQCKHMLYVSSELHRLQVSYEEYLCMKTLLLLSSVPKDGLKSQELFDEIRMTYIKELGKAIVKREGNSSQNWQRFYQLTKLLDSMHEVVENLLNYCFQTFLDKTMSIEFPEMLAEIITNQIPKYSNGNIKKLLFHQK
Sequence of Peroxisome proliferator-activated receptor gamma (Homo sapiens) (P37231 whole entry, looked up): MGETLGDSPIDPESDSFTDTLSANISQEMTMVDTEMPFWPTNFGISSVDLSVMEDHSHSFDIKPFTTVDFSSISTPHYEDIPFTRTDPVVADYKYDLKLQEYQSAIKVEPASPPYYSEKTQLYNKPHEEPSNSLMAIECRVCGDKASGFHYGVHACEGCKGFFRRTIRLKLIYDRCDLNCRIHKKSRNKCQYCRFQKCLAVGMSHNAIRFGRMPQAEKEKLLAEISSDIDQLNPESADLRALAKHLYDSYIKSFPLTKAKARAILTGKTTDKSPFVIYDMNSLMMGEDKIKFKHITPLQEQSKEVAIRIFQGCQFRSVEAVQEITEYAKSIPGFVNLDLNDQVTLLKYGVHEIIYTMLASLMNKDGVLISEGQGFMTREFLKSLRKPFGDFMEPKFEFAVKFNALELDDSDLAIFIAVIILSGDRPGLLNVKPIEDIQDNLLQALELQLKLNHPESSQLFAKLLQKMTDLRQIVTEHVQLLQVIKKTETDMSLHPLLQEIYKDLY
Sequence of Nuclear receptor subfamily 1 group I member 2 (Rattus norvegicus) (Q9R1A7 whole entry, looked up): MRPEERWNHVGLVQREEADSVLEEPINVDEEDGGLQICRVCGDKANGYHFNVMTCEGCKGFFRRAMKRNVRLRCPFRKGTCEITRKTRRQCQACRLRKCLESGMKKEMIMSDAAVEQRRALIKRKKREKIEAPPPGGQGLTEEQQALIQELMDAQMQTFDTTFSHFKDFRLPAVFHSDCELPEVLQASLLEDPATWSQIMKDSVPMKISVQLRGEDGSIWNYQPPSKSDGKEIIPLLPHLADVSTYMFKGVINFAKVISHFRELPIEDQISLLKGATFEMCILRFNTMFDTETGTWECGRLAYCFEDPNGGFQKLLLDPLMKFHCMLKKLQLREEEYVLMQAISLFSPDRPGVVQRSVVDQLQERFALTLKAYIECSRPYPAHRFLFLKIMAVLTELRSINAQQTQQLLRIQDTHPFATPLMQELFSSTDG
Sequence of Thyroid hormone receptor beta (Homo sapiens) (P10828 whole entry, looked up): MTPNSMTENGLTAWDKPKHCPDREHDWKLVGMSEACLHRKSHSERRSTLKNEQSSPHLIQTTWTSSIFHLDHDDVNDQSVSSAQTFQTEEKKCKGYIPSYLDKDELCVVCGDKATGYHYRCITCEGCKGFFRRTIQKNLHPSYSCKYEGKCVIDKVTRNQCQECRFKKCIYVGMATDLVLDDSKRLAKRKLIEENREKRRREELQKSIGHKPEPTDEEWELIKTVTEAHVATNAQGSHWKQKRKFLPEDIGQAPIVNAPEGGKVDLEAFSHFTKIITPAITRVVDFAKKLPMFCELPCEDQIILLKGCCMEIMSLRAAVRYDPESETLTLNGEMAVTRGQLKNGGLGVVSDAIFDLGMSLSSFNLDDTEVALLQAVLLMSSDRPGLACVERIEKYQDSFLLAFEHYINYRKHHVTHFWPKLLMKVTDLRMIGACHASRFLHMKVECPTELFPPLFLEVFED
Sequence of Peroxisome proliferator-activated receptor alpha (Homo sapiens) (Q07869 whole entry, looked up): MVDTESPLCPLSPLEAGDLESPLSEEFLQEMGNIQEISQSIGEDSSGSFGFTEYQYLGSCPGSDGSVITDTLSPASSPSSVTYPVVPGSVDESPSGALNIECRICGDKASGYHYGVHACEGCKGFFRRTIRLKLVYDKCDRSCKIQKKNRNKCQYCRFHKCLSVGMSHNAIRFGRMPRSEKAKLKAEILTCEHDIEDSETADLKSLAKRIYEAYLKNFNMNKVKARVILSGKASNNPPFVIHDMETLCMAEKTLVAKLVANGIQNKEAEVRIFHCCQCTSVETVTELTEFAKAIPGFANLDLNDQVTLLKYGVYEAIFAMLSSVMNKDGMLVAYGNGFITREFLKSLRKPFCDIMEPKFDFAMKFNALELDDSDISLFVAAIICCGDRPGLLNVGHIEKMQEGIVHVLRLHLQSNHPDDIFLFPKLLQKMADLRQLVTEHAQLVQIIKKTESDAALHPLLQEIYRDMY
Sequence of Retinoic acid receptor RXR-alpha (Homo sapiens) (P19793 whole entry, looked up): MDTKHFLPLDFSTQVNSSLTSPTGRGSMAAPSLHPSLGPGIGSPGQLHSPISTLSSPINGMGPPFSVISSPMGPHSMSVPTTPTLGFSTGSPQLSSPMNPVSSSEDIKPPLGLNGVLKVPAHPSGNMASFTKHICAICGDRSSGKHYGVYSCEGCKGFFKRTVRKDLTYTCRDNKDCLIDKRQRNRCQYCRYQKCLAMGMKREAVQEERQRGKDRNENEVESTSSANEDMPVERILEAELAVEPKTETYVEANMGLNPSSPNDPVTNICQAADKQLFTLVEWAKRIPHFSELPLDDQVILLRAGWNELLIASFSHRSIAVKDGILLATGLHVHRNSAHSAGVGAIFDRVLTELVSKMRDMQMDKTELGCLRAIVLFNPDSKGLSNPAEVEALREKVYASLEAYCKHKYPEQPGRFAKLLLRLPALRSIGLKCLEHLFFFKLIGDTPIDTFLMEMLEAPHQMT
Sequence of Peroxisome proliferator-activated receptor delta (Homo sapiens) (Q03181 whole entry, looked up): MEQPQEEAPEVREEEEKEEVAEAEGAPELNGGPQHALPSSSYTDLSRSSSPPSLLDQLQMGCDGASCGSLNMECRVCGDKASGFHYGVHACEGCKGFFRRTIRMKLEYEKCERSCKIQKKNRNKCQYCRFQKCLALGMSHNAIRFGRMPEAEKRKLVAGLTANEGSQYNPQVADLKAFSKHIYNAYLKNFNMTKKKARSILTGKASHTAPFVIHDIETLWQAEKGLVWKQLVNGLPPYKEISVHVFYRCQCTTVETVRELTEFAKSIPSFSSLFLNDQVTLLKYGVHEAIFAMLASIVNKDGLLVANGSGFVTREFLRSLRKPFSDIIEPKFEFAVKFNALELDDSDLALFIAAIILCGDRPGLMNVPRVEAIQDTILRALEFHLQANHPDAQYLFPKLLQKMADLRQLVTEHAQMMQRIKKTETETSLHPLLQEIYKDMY

For the compound `CCCCC(O)(Cn1cncn1)c1ccc(Cl)cc1Cl` (configuration not stated), the Potency result in [1], in assay [2], in [4] and in assay [11] was “inactive” throughout. Besides, the max response in [3] was -34%; in assay [5], -3.36%; in [6] it was -17.2% (inactive); in [9], 9.57% (inactive); in assay [10], -0.171% (inactive). Further, the values for the activation in assay [7] and in assay [8] were -5.41% (inactive) and 2.7% (inactive), respectively.

As to `CCOP(N)(=O)Oc1ccc(SC)c(C)c1` (configuration not stated), the Potency result in assay [1], in assay [2], in assay [4], in assay [14], in assay [15] and in assay [16] was “inactive” in each case. Besides, the Potency entry in [18] and in assay [11] was “inactive” throughout. In addition, the activation in [12] was -9.53% (inactive); in [7], -1.01% (inactive); in assay [8] it was 0.564% (inactive). For the same compound, the call in assay [13] was inactive. In addition, the max response in assay [3] is 41.4%; in [5], -11.1%; in assay [6], -26.2% (inactive); in [9] it was -3.39% (inactive); in assay [10] it was -8.16% (inactive); in [19] it was -8.45% (inactive). Also, the max response in assay [20] is 4.69% (inactive). For the same compound, the activity change % (negative = inhibition) in assay [17] is -15.7% (inactive).

Consider `Clc1ccc(-c2cc(Cl)c(Cl)cc2Cl)cc1Cl`, for which the Potency entry in [1], in [2], in [14], in assay [16], in [18] and in [11] was “inactive” throughout. In addition, in assay [13], the compound was called inactive. Besides, the max response was -9.16% in assay [5]; 4.83% (inactive) in assay [6]; 0.243% (inactive) in assay [9]; 3.45% (inactive) in assay [10]; -23.9% (inactive) in assay [19]; -1.84% (inactive) in assay [20]. Further, in assay [17], the activity change % (negative = inhibition) was -25.9% (inactive). Besides, the results for the activation in assay [7] and in [8] were -5.87% (inactive) and 1.74% (inactive), respectively.

`CCSC(=O)N(CC)C1CCCCC1`: the Potency entry in assay [1], in assay [2], in assay [14], in assay [15] and in assay [16] was “inactive” in each case. The activation in assay [12] was -1.4% (inactive). Further, the max response in [5] was 12.6%; in assay [6], 16.6% (inactive); in assay [9], -3.86% (inactive); in assay [10], 13.6% (inactive); in assay [20], -10.9% (inactive).

`CCOP(=S)(OCC)SCCl`: the Potency result in assay [1], in assay [2], in [14], in assay [18] and in assay [11] was “inactive” throughout. The activation in [12] was 12.1% (inactive); in assay [7], 0.473% (inactive); in assay [8] it was 0.0178% (inactive). For the same compound, in assay [17], the activity change % (negative = inhibition) was -1.44% (inactive). Further, the max response is -3.54% (inactive) in [9], -13.5% (inactive) in assay [10], -19.2% (inactive) in assay [19] and -4.02% (inactive) in assay [20].

With `CC(C)CCCCCCOC(=O)c1ccccc1C(=O)OCCCCCCC(C)C`, the Potency result in [1], in assay [2], in assay [4], in assay [15] and in assay [11] was “inactive” throughout. In addition, the call in assay [13] was inactive. In addition, the max response in assay [3] was -6.95%; in [5], -8.76%; in [6], -4.29% (inactive); in [9], -1.61% (inactive); in assay [10] it was 0.428% (inactive); in assay [19], -8.54% (inactive). Also, the max response in [20] is 5.38% (inactive). The activity change % (negative = inhibition) in [17] is -2.48% (inactive). The activation in assay [7] was 0.433% (inactive); in [8] it was 1.61% (inactive).

The record behind these values is PubChem BioAssay (NCATS).
